# TDP1 cell noCPT – qHTS for Inhibitors of human tyrosyl-DNA phosphodiesterase 1 (TDP1): qHTS in cells in absence of CPT; hit rate 15% among 420,000; DT40 Tdp1-/- hTDP1 cells, no CPT, ATP luminescence, 48 h; Potency, µM (series often up to 46.2 µM), actives largely listed as inhibitors; also: nearly all actives have a fitted effect of over 55% in size
#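 Readout: luminescence from CellTiter-Glo after 30 min in the dark at RT. Cells: DT40 Tdp1-/- with stable hTDP1, 400/well. Exposure: compounds alone, ≥48 hr, 37 °C.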
# ELG1 repair inh – qHTS screen for small molecules that inhibit ELG1-dependent DNA repair in human embryonic kidney (HEK293T) cells expressing luciferase-tagged ELG1; HEK293T ELG1-luciferase reporter, luminescence, 16 h; DNA damage induced by 5-fluorouridine; Potency, µM (top dose mostly 46.1 µM), usual class: inhibitors; hit rate 2.3% among 330,000; AID 504467, 2011; also: nearly all actives have a fitted effect of over 55% in size
#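 Reporter activity after DNA damage by 5-fluorouridine is monitored. Compound-treated cells incubate 16 hr at 37 °C, then ONE-Glo is added for 30 min before luminescence reading.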
# IL1B secr inh – qHTS for Inhibitors of Inflammasome Signaling: IL-1-beta AlphaLISA Primary Screen. activity change, % at 57.5 µM. hit rate 4.7% among 360,000. THP-1 LPS/ATP IL-1B secretion, AlphaLISA, 16 h; hits give low values. AID 743279, 2014; in the data active = activity change below about -50%; inconclusive = mostly about -30% to -49%
#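 Secreted IL-1B measured by AlphaLISA bead assay after 16 h compound exposure of THP-1 cells; compounds (final up to 57.5 uM) added 1 h before LPS (250 ng/mL) and ATP (1.25 mM) stimulation; lower signal means less secretion.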
# HT1080NT lethal – qHTS for induction of synthetic lethality in tumor cells producing 2HG: qHTS for the HT-1080-NT fibrosarcoma cell line; HT-1080-NT fibrosarcoma viability, CellTiter-Glo ATP luminescence, 48 h; Potency, µM (top dose mostly 46.1 µM), actives largely listed as cytotoxic; hit rate 1.6% among 360,000;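 also: NT is the 2HG producing partner of a matched IDH1 knockdown line; nearly all actives have a fitted effect of over 55% in size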
#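 A 48-hour cytotoxicity screen used HT-1080-NT cells plated 2 hours before compound delivery. ATP-based CellTiter-Glo luminescence measured viability, normalized to DMSO and no-cell controls.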
# TDP1 cell CPT – qHTS for Inhibitors of human tyrosyl-DNA phosphodiesterase 1 (TDP1): qHTS in cells in presence of CPT | hit rate 12% among 420,000 | chicken DT40 Tdp1-/-;hTDP1 cells + 20 nM CPT, ATP luminescence, 48 h | Potency, µM (series often up to 46.2 µM), actives largely listed as inhibitors; also: nearly all actives have a fitted effect of over 55% in size
#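 Chicken DT40 Tdp1-/- cells stably complemented with human TDP1 were seeded at 400 cells/well in medium containing 20 nM camptothecin, exposed to pin-transferred compounds, and grown at 37 °C for at least 48 hr. Viability was read as ATP luminescence.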
# HT1080 IDH1KD tx – qHTS for induction of synthetic lethality in tumor cells producing 2HG: qHTS for the HT-1080-IDH1KD cell line. AID 686971, 2013. Potency, µM (doses to about 46.1 µM), actives largely listed as cytotoxic. hit rate 2% among 360,000. HT-1080 IDH1 knockdown viability, ATP luminescence, 48 h
#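 IDH1KD HT-1080 cells, 750/well, RPMI + 5% FBS; compound pinned after 2 h settling; 48 h, 37 °C; CellTiter-Glo luminescence; % activity normalised to DMSO and no-cell wells; curves fitted, classed by r2 and efficacy.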
# Numbers stand for hits; n = inactive; u = inconclusive; x = not tested or not shown; [ ] = remark or other dose. Shown are actives, neighbours in structure and some others; about 19% of the full set was active somewhere. Unless noted, calls follow the shape of the dose curve; as a rule, active = well fitted curve in the direction sought with a large enough effect; inconclusive = small, poorly fitted or top-dose-only effect, or another doubt; inactive = no such curve, though single readings can be large; an effect the other way counts as inactive or inconclusive.
SMILES,TDP1 cell noCPT,ELG1 repair inh,IL1B secr inh,HT1080NT lethal,TDP1 cell CPT,HT1080 IDH1KD tx
Cc1ccc(N(C(=O)c2csnn2)C(C(=O)NC2CCCCC2)c2cccnc2)cc1 (centres undefined),n,n,n,n,n,n
O=[N+]([O-])c1ccc(N/N=C/c2cccnc2)cc1,6.51µM,n,n,n,5.8µM,7.31µM
Cc1cnc(CNc2ncncc2-c2ccccc2C(F)(F)F)cn1,n,x,x,x,u,x
O=C(NC(=S)N1CCc2ccccc21)c1ccccc1Cl,u,u,n,n,u,n
COc1cc(=O)n2c(c1C(=O)NCc1ccco1)CCN(C(=O)c1c(F)ccc(F)c1F)CC2,n,x,x,x,n,x
Cc1ccc(Cl)cc1N1CCN(CCCNC(=O)C2COc3ccccc3C2)CC1 (centres undefined),3.7µM,x,x,x,3.3µM,x
CN(C)c1ccc(CC(=O)c2nc3ccccc3s2)cc1,u,u,n,n,16.4µM,n
CC1(C(=O)Nc2cccc3cccnc23)CCN1C(=O)Cc1ccc(Cl)cc1Cl (centres undefined),20.6µM,x,n,n,20.6µM,n
CC(c1ccco1)N(C(=O)c1ccc(C(F)(F)F)cc1)c1ccccn1 (centres undefined),u,n,n,n,n,n
C[C@H](CO)N1C[C@H](C)[C@H](CN(C)C(=O)NC2CCCCC2)Oc2cc(-c3cccnc3)ccc2S1(=O)=O,u,x,n,n,u,n
Cc1cccc(Cn2cnc3c(oc4ccccc43)c2=O)c1,n,x,x,x,u,x
CCOc1cc(/C=C(\C#N)c2nc3ccccc3[nH]2)ccc1OC(C)C(=O)O (centres undefined),n,n,n,n,n,n
O=C(O)Cn1nc(N2CCN(c3ccccc3)CC2)ccc1=O,n,x,x,x,n,x
COC(=O)/C=C1/SC(=NC(=O)c2cccc([N+](=O)[O-])c2)NC1=O,u,n,u,n,u,n
CCOc1ccc(C(=O)Nc2cccc3ncccc23)cc1Cl,u,n,n,n,23µM,n
O=S(=O)(c1ccccc1)N1CCC(O)(CSc2ccc(Cl)cc2)CC1,25.9µM,n,u,u,u,n
Cn1nccc1-c1coc2c(C(=O)NCc3ccccc3)cccc12,u,x,n,n,u,n
O=C(O)C1C2C=CC(C2)C1C(=O)NCc1ccc(Cl)c(Cl)c1 (centres undefined),n,n,n,n,15µM,n
Cc1cc(O)c(C(c2ccc(Cl)cc2)N2CCN(c3ccccc3)CC2)c(=O)n1Cc1ccco1 (centres undefined),n,x,x,x,n,x
CCN(C(=O)Cn1nnc(-c2ccccc2)n1)C1CCS(=O)(=O)C1 (centres undefined),n,n,n,n,n,n
CCCCN1C(=O)C(CC(=O)NCCN2CCOCC2)CC(C(=O)N(C(C)C)C(C)C)=C1C (centres undefined),n,x,n,n,n,n
CCOc1ccc(CN2CCN(Cc3[nH]c4ccc(OC)cc4c3C)CC2CCO)cc1 (centres undefined),u,u,-66.5,u,u,u
C[N+]1(C)CC(O)[C@H](C(=O)[O-])C1 (some centres undefined),n,x,x,x,n,x
CC1=CC(=NOC(=O)/C=C/c2ccccc2)C=C(C)C1=O,13µM,n,-65,u,21µM,u
CN(Cc1ccccc1C#N)S(=O)(=O)c1cccs1,u,n,n,n,n,n
COc1ccc(C2Nc3ccccc3C(=O)N2Cc2ccco2)cc1 (centres undefined),13µM,x,x,x,u,x
O=C(/C=C/[C@H]1O[C@@H](n2cnc3c(NC(=O)c4ccccc4)ncnc32)[C@H](O)[C@@H]1O)NCCCN1CCCC1=O,n,x,n,n,n,n
COc1ccccc1NC(=O)C1=C(C)Nc2nc(SCc3cccc(F)c3)nn2C1c1ccc(C(=O)O)cc1 (centres undefined),n,x,x,x,n,x

# Compound activity (PubChem)
